Data as given in PubChem BioAssay AID1159580 (chemical genetic matrix, 2015).
“And” between values parts separate entries of the source, which are not always exact repeats. Equal values may be shown once. In all, about 5,500 compounds went through this assay and about 2,000 (36%) were called active. About 18% were inconclusive and are not listed. Rule as the data show it: active = normalized growth mostly below about 0.91 (no sharp cut-off); inconclusive = no clear call, values can overlap the other calls; inactive = mostly above about 0.92. The list shows a part of the results.

Experiment: chemical genetic growth profiling, strain panel (AID 1159580);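 also: tested at 20 µM; growth read once vehicle control cultures reached saturation at 30 °C; 1 = growth at the plate median or of vehicle wells; lower values mean less growth of the strain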
Settings: S. cerevisiae deletion strains, growth OD

Measured: normalized growth

COc1cc([C@@H]2c3cc4c(cc3C(OC3O[C@@H]5COC(C)O[C@H]5[C@H](O)[C@H]3O)C3COC(=O)[C@@H]32)OCO4)cc(OC)c1O (some centres undefined)
inactive: locus YAL021C, strain ccr4, active compounds read low 1.03 | locus YAL026C, strain drs2, active compounds read low 1.05 | locus YAL030W, strain snc1, active compounds read low 1.05 | locus YBL061C, strain skt5, active compounds read low 1.02 | locus YBR009C, strain hhf1, active compounds read low 1.01 | locus YBR021W, strain FUR4, active compounds read low 0.961 | locus YBR023C, strain chs3, active compounds read low 1.03 | locus YBR171W, strain sec66, active compounds read low 1.07 | locus YBR229C, strain ROT2, active compounds read low 1.01 | locus YBR231C, strain swc5, active compounds read low 1.03 | locus YBR279W, strain paf1, active compounds read low 1.02 | locus YCL011C, strain gbp2, active compounds read low 1.04 | locus YCL016C, strain dcc1, active compounds read low 1.02 | locus YCL029C, strain bik1, active compounds read low 0.989 | locus YCL069W, strain vba3, active compounds read low 1.05 | locus YCR088W, strain abp1, active compounds read low 1.04 | locus YDL005C, strain med2, active compounds read low 1.02 | locus YDL035C, strain GPR1, active compounds read low 0.996 | locus YDL040C, strain nat1, active compounds read low 1.03 | locus YDL074C, strain BRE1, active compounds read low 0.947 | locus YDL101C, strain DUN1, active compounds read low 1 | locus YDL134C, strain PPH21, active compounds read low 1.01 | locus YDL185W, strain tfp1, active compounds read low 0.979 | locus YDL192W, strain arf1, active compounds read low 0.991 | locus YDR001C, strain nth1, active compounds read low 1.02 | locus YDR069C, strain doa4, active compounds read low 1.04 | locus YDR101C, strain arx1, active compounds read low 0.981 | locus YDR137W, strain rgp1, active compounds read low 1.06 | locus YDR159W, strain sac3, active compounds read low 0.987 | locus YDR162C, strain NBP2, active compounds read low 1.03 | locus YDR195W, strain ref2 1.03 | locus YDR297W, strain sur2, active compounds read low 1.02 | locus YDR318W, strain mcm21, active compounds read low 1.01 | locus YDR334W, strain swr1, active compounds read low 1.06 | locus YDR335W, strain msn5, active compounds read low 1.05 | locus YDR388W, active compounds read low 1 | locus YDR392W, strain spt3, active compounds read low 0.948 | locus YDR502C, strain sam2, active compounds read low 0.974 | locus YEL003W, strain gim4, active compounds read low 1.04 | locus YEL037C, strain rad23, active compounds read low 1.05 | locus YEL061C, strain CIN8 (second series), active compounds read low 1.03 | locus YEL061C, strain CIN8, active compounds read low 1.01 | locus YER015W, strain faa2, active compounds read low 1.03 | locus YER016W, strain bim1, active compounds read low 1.03 | locus YER110C, active compounds read low 0.993 | locus YER111C, strain swi4, active compounds read low 1.03 | locus YER155C, strain BEM2 (second series), active compounds read low 1.05 | locus YER155C, strain BEM2, active compounds read low 0.981 | locus YER167W, strain BCK2, active compounds read low 0.998 | locus YFR010W, strain ubp6, active compounds read low 1.02 | locus YGL078C, strain dbp3, active compounds read low 0.976 | locus YGL086W, strain mad1, active compounds read low 0.965 | locus YGL167C, strain pmr1, active compounds read low 1.05 | locus YGL173C, strain kem1, active compounds read low 1.02 | locus YGL227W, strain vid30, active compounds read low 1.03 | locus YGL240W, strain doc1, active compounds read low 0.994 | locus YGL248W, strain PDE1, active compounds read low 1.01 | locus YGL253W, strain hxk2, active compounds read low 1.05 | locus YGR078C, strain PAC10, active compounds read low 1.01 | locus YGR135W, strain pre9, active compounds read low 1.02 | locus YGR252W, strain gcn5, active compounds read low 1.02 | locus YHR013C, strain ard1, active compounds read low 1.04 | locus YHR027C, strain rpn1, active compounds read low 1.01 | locus YHR030C, strain SLT2, active compounds read low 0.998 and 1.06 | locus YHR079C, strain IRE1 (second series), active compounds read low 0.992 | locus YHR079C, strain IRE1, active compounds read low 1.12 | locus YHR094C, strain hxt1, active compounds read low 0.995 | locus YHR129C, strain ARP1, active compounds read low 0.998 | locus YHR142W, strain chs7, active compounds read low 1.06 | locus YHR200W, strain rpn10, active compounds read low 1 | locus YIL066C, strain RNR3, active compounds read low 0.997 | locus YIL073C, strain SPO22, active compounds read low 0.958 | locus YIL125W, strain kgd1, active compounds read low 0.997 | locus YIR030C, strain dcg1, active compounds read low 0.995 | locus YJL092W, strain hpr5, active compounds read low 1.04 | locus YJL095W, strain BCK1 (second series), active compounds read low 1.03 | locus YJL095W, strain BCK1, active compounds read low 1.03 and 1.06 | locus YJL115W, strain asf1, active compounds read low 1.04 | locus YJL129C, strain trk1, active compounds read low 1.05 | locus YJL134W, strain LCB3, active compounds read low 0.998 | locus YJL154C, strain vps35, active compounds read low 1.02 | locus YJL164C, strain tpk1, active compounds read low 1.05 | locus YJL166W, strain qcr8, active compounds read low 1.02 | locus YJL168C, strain set2, active compounds read low 0.998 | locus YJL187C, strain SWE1 (second series), active compounds read low 1 | locus YJR043C, strain POL32, active compounds read low 0.992 | locus YJR066W, strain TOR1, active compounds read low 0.995 | locus YKL009W, strain mrt4, active compounds read low 1.06 | locus YKL068W, active compounds read low 0.995 | locus YKL085W, strain MDH1 (second series), active compounds read low 1.01 | locus YKL085W, strain MDH1, active compounds read low 1.01 | locus YKL160W, strain elf1, active compounds read low 1.02 | locus YKL190W, strain CNB1, active compounds read low 1.02 | locus YKR001C, strain vps1, active compounds read low 1.01 | locus YKR026C, strain gcn3, active compounds read low 1.04 | locus YKR091W, strain srl3, active compounds read low 1.03 | locus YLL001W, strain dnm1, active compounds read low 1.04 | locus YLL026W, active compounds read low 1.04 | locus YLL041C, strain sdh2, active compounds read low 1.02 | locus YLR027C, strain aat2, active compounds read low 1.05 | locus YLR039C, strain RIC1, active compounds read low 1.01 | locus YLR058C, strain SHM2, active compounds read low 1.02 | locus YLR102C, strain apc9, active compounds read low 0.999 | locus YLR113W, strain HOG1, active compounds read low 1.06 | locus YLR221C, strain rsa3, active compounds read low 1.04 | locus YLR258W, strain gsy2, active compounds read low 1.03 | locus YLR262C, strain YPT6 (second series), active compounds read low 1.05 | locus YLR262C, strain YPT6, active compounds read low 1.01 | locus YLR268W, strain sec22, active compounds read low 0.957 | locus YLR320W, strain mms22, active compounds read low 1 | locus YLR330W, strain CHS5, active compounds read low 1.02 | locus YLR342W, strain FKS1 (second series), active compounds read low 1.01 | locus YLR342W, strain FKS1, active compounds read low 1.02 | locus YLR357W, strain rsc2, active compounds read low 1.04 | locus YLR370C, strain arc18, active compounds read low 1.04 | locus YLR371W, strain rom2, active compounds read low 0.979 | locus YLR384C, strain iki3, active compounds read low 1.02 | locus YLR418C, strain cdc73, active compounds read low 0.998 | locus YML016C, strain PPZ1, active compounds read low 0.999 | locus YML032C, strain rad52, active compounds read low 0.982 | locus YML120C, strain ndi1, active compounds read low 1.03 | locus YML124C, strain tub3, active compounds read low 0.996 | locus YMR058W, strain fet3, active compounds read low 1.02 | locus YMR078C, strain ctf18, active compounds read low 0.996 | locus YMR125W, strain sto1, active compounds read low 1.07 | locus YMR129W, active compounds read low 1.04 | locus YMR205C, strain PFK2, active compounds read low 1.02 | locus YMR223W, strain ubp8, active compounds read low 1 | locus YMR231W, strain pep5, active compounds read low 1.03 | locus YMR307W, strain GAS1, active compounds read low 1.06 | locus YNL067W, strain RPL9B, active compounds read low 1.01 | locus YNL071W, strain lat1, active compounds read low 1.04 | locus YNL153C, strain GIM3, active compounds read low 1.02 | locus YNL183C, strain NPR1, active compounds read low 0.995 | locus YNL209W, strain ssb2, active compounds read low 1.03 | locus YNL233W, strain BNI4, active compounds read low 0.991 | locus YNL248C, strain rpa49, active compounds read low 1.02 | locus YNL250W, strain rad50, active compounds read low 0.96 | locus YNL271C, strain bni1, active compounds read low 0.984 | locus YNL298W, strain CLA4, active compounds read low 0.994 | locus YNL307C, strain MCK1, active compounds read low 0.996 | locus YNL322C, strain KRE1 (second series), active compounds read low 1.03 | locus YNL322C, strain KRE1, active compounds read low 1.01 | locus YNR049C, strain mso1, active compounds read low 1.03 | locus YNR052C, strain pop2, active compounds read low 0.985 | locus YOL012C, strain htz1 0.834 | locus YOL147C, strain pex11, active compounds read low 1 | locus YOR001W, strain rrp6, active compounds read low 1.03 | locus YOR061W, strain CKA2, active compounds read low 0.996 | locus YOR069W, strain VPS5, active compounds read low 0.991 | locus YOR070C, strain gyp1, active compounds read low 1.04 | locus YOR080W, strain dia2, active compounds read low 1.02 | locus YOR083W, strain WHI5, active compounds read low 0.979 | locus YOR106W, strain vam3, active compounds read low 1.04 | locus YOR136W, strain idh2, active compounds read low 0.971 | locus YOR144C, strain elg1, active compounds read low 0.998 | locus YOR184W, strain ser1, active compounds read low 1 | locus YOR231W, strain MKK1, active compounds read low 1.05 | locus YOR265W, strain rbl2, active compounds read low 1.01 | locus YOR270C, strain vph1, active compounds read low 1.15 | locus YOR290C, strain snf2, active compounds read low 1.04 | locus YOR316C, strain cot1, active compounds read low 0.997 | locus YPL051W, strain arl3, active compounds read low 1.04 | locus YPL055C, strain LGE1, active compounds read low 1.01 | locus YPL078C, strain atp4, active compounds read low 1.04 | locus YPL106C, strain sse1, active compounds read low 1.07 | locus YPL240C, strain hsp82, active compounds read low 1.02 | locus YPL241C, strain CIN2, active compounds read low 1.01 | locus YPL256C, strain CLN2, active compounds read low 1.08 | locus YPR119W, strain clb2, active compounds read low 0.998 | locus YPR141C, strain kar3, active compounds read low 0.99 | locus YPR163C, strain tif3, active compounds read low 0.985 | locus YPR167C, strain met16, active compounds read low 1.01 | strain wtn01, active compounds read low 0.97
